Results filed as inconclusive are left out. Values without a mark were called inactive. The source made the active and inactive calls. Calls follow the shape of the dose curve; as a rule, active = well fitted curve in the direction sought with a large enough effect; inconclusive = small, poorly fitted or top-dose-only effect, or another doubt; inactive = no such curve, though single readings can be large or run the other way.
Assay: Secondary Assay for Inhibitors of Human Cdc-like kinase 4 (Clk4): HEK-293 Cell Viability Assay;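 also: % of control where 0% means no effect; cytotoxic hits lower the ATP light signal so activity reflects loss of viability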
Conditions: HEK-293 viability, ATP luminescence (CellTiter-Glo), 24/48 h; series mostly up to 46.1 µM; activity change, negative = cytotoxicity: at the top concentration
Procedure, shortened: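 Cytotoxicity was measured as ATP luminescence (CellTiter-Glo) after 24 or 48 h compound exposure at 37 degrees C. HEK-293 cells in MEM with 10% FBS had been seeded 4 h earlier.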
With `CCCNc1ncnc2ccc(-c3ccc4c(c3)OCO4)cc12` the “activity change, negative = cytotoxicity” value was 4.07%.
With `CCn1cnc(CCN(C)c2ncnc3ccc(-c4ccc5c(c4)OCO5)cc23)c1` the “activity change, negative = cytotoxicity” value was -2.87%.
In the case of `c1nc(NCc2ccc3c(c2)OCO3)c2cc(-c3ccc4c(c3)OCCO4)ccc2n1`, the “activity change, negative = cytotoxicity” value is reported as -9.9%.
In the case of `Fc1cccc(CNc2ncnc3ccc(-c4ccoc4)cc23)c1`, the “activity change, negative = cytotoxicity” value is reported as 6.22%.
For `c1nc(NCC2CCCCC2)c2cc(-c3ccc4c(c3)OCO4)ccc2n1`, the “activity change, negative = cytotoxicity” value was -14.3%.
For `Cc1cccc(-c2ccc3ncnc(NCc4cccc(F)c4)c3c2)c1`, the “activity change, negative = cytotoxicity” value was -6.26%.
In the case of `CCCN(Cc1cccs1)c1ncnc2ccc(-c3ccc4c(c3)OCO4)cc12`, the “activity change, negative = cytotoxicity” value is reported as -4.38%.
In the case of `Cc1ccc(CNc2ncnc3ccc(-c4ccc([C@@H](C)O)o4)cc23)o1`, the Potency is reported as “inactive”.
With `COc1cccc(Nc2ncc3ncc(=O)n(C)c3n2)c1` the “activity change, negative = cytotoxicity” value was -7.13%.
For `CCN1/C(=C/C(C)=O)Sc2ccc(OC)cc21`, the “activity change, negative = cytotoxicity” value was -13.9%.
In the case of `O=C(O)c1ccc(-c2ccc3ncnc(NCCc4cnc[nH]4)c3c2)o1`, the “activity change, negative = cytotoxicity” value is reported as 0.179%.
With `Clc1ccccc1-c1ccc2ncnc(NCc3cccnc3)c2c1` the “activity change, negative = cytotoxicity” value was 11.7%.
For `CCOC(=O)c1ccc(-c2ccc3ncnc(NCc4ccc(C)o4)c3c2)o1`, the “activity change, negative = cytotoxicity” value was 7.87%.
For `Cc1occc1-c1ccc2ncnc(NCc3ncc[nH]3)c2c1`, the “activity change, negative = cytotoxicity” value was -0.463%.
For `CN(Cc1cncn1C)c1ncnc2ccc(-c3ccc4c(c3)OCO4)cc12`, the “activity change, negative = cytotoxicity” value was -6.1%.
With `COc1cccc(-c2ccc3ncnc(NCc4cccs4)c3c2)c1` the “activity change, negative = cytotoxicity” value was -9.42%.
With `Clc1ccccc1-c1ccc2ncnc(NCc3cccs3)c2c1` the “activity change, negative = cytotoxicity” value was -4.53%.
In the case of `c1cncc(CNc2ncnc3ccc(-c4ccc5c(c4)OCO5)cc23)c1`, the “activity change, negative = cytotoxicity” value is reported as -18.8%.
With `c1nc(NCCc2cnc[nH]2)c2cc(-c3ccoc3)ccc2n1` the “activity change, negative = cytotoxicity” value was 5.81%.
For `Cc1ccsc1CN(C)c1ncnc2ccc(-c3ccc([C@@H](C)O)o3)cc12`, the Potency was “inactive”.
In the case of `c1c[nH]c(CNc2ncnc3ccc(-c4ccoc4)cc23)n1`, the “activity change, negative = cytotoxicity” value is reported as -0.655%.
In the case of `CCOC(=O)c1ccoc1-c1ccc2ncnc(NCc3csc(C)n3)c2c1`, the “activity change, negative = cytotoxicity” value is reported as -12.9%.
With `Cc1nc(C)c(-c2ccc3ncnc(NCCc4cnc[nH]4)c3c2)s1` the “activity change, negative = cytotoxicity” value was 0.818%.
In the case of `CCOC(=O)c1ccoc1-c1ccc2ncnc(NCc3ccc(C)o3)c2c1`, the “activity change, negative = cytotoxicity” value is reported as -1.84%.
In the case of `c1cncc(CNc2ncnc3ccc(-c4ccco4)cc23)c1`, the “activity change, negative = cytotoxicity” value is reported as -24.3%.
With `COc1cccc(-c2ccc3ncnc(NCc4cccc(F)c4)c3c2)c1` the “activity change, negative = cytotoxicity” value was -5.1%.
